Beta cell apopt: beta cell apoptosis inhibition; INS-1E cytokine-induced death, ATP luminescence, 48 h; percent of positive-control rescue, neutral wells zero; protection from apoptosis, % (no concentration beside the values); actives 0.8% (n = 300,000); AID 435005;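 active = Every replicate reaches about 75%, or at least half do and their mean reaches it too, limit read from the data; inconclusive = At least half of replicates reach the limit but their mean does not; inactive = Under half of replicates reach the limit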;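 also: 0% = cytokine-treated negative control wells and 100% = positive control rescue; higher means more ATP so stronger rescue from cytokine killing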
MPTP inh: inhibitors of mitochondrial permeability transition pore; AID 602449; isolated mouse mitochondria, Ca2+ swelling absorbance, 30 min; actives 1.4% (n = 360,000); inhibition, % at 10 µM;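 active = inhibition of 50% or more, scaled per plate between neutral and stimulator controls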;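 also: 0% = DMSO wells given calcium and 100% = 1 mM EGTA wells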
SKKanGAS inh: blocks kanamycin growth of S. pyogenes SKKanGAS strain. BacTiter-Glo, 6 h. actives 1.3% (n = 300,000). inhibition, % at 7.5 µM;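 active = mean replicate score, as percent of positive control median, at least 50; inconclusive = mean below 50 but one replicate at or above 50; inactive = mean and every replicate below 50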;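 also: strain carries kanamycin resistance gene driven by streptokinase promoter and grows in 40 µg/ml kanamycin; loss of luminescence reflects streptokinase promoter inhibition or plain growth inhibition; 0% = median of DMSO wells and 100% = positive control at its reference dose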
CSC inhib: blocks cancer stem cells | cancer stem cell-like cells viability, luminescence | inhibition, % at 7.5 µM | actives 1.1% (n = 300,000); in the data active = inhibition above about 75%; inconclusive = no clear call, values can overlap the other calls; tested in HMLE shEcad cells
Mdm2-MdmX inh: human Mdm2/MdmX binding inhibition; actives 3% (n = 330,000); SaOS-2 split-luciferase Mdm2/MdmX complementation, luminescence; O15151+Q00987; inhibition, % at 8 µM; AID 485346;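 active = inhibition of at least 50% at 8 µM in the primary screen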
GRIN3A LBD mod: modulates the human NR3A ligand-binding domain; actives 2.5% (n = 340,000); AID 1259313; Tm shift relative to glycine control, % at 25 µM; NR3A LBD differential scanning fluorimetry, Tm shift; 0% = protein alone, 100% = glycine-bound protein;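 active = melting temperature shift of at least 10% of the positive control shift, at one fixed dose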
Mdm2 MdmX conf: confirmation of human Mdm2/MdmX interaction inhibitors. actives 55% (n = 10,000). Mdm2-MdmX binding, luminescent assay. inhibition, % at 8 µM. shares compounds with Mdm2-MdmX inh. AID 489028; in the data active = inhibition above about 40%
Full FLuc ctr: inhibits full-length luciferase, flagging false Mdm2/MdmX hits | shares compounds with Mdm2-MdmX inh | SaOS-2 full-length luciferase counterscreen, luminescence | inhibition, % at 8 µM | actives 77% (n = 6,200);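 active = mean inhibition at 8 µM reaching about 37%, which flags the compound as non-specific, limit read from the data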;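 also: p53-null SaOS-2 cells with luciferase driven by a doxycycline-inducible promoter; compound on cells about two nights before reading with doxycycline added after day one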
Numbers without * were called inactive; ? = inconclusive; . = no result given. Sampled rows, rich in hits. Any-hit rate of the full collection: about 6.9%.

SMILES | Beta cell apopt | MPTP inh | SKKanGAS inh | CSC inhib | Mdm2-MdmX inh | GRIN3A LBD mod | Mdm2 MdmX conf | others
Cc1ccc(NC(=O)CCC(=O)N/N=C/c2ccc(O)cc2O)cc1 | 11 | 0 | 8 | 27 | 22 | 4 | .
C=CC[C@@H](CC(=O)N(CCO)Cc1ccccc1)C(=O)N[C@@H](COC(=O)[C@@H](CC=C)Cc1ccc(F)cc1)Cc1ccccc1 | 13 | 0 | . | . | 63* | -11 | 12
CC(C)(C)N(NC(=O)Nc1ccc(F)cc1)C(=O)c1ccccc1 | . | -1 | -2 | . | -23 | -1 | .
CC(C)N(Cc1ccccc1)C(=O)COC(=O)c1cnc(Cl)c(Cl)c1 | 5 | -1 | . | . | 63* | 2 | 9
CC(=O)Nc1ccc(S(=O)(=O)/N=C2\C(=O)c3ccccc3C([O-])=C2n2cc[n+](-c3ccccn3)c2)cc1 | 20 | 2 | 2 | 56 | 55* | -1 | 33 | Full FLuc ctr=52*
Cc1ccc(CN2C(=O)C(CC(C)C)Nc3ncnc(N4CCCCC4)c32)cc1 (stereo not given) | . | -1 | . | . | . | . | .
COC(=O)N1C2CCCCC2=NN(c2ccccc2)N1C(=O)OC (stereo not given) | . | -1 | . | . | . | . | .
CCN(CC)C(=N)N1c2ccccc2CCC1C (stereo not given) | -9 | -1 | -6 | 0 | 0 | 0 | .
CCN(CC(O)COCc1ccc(Cl)cc1)C1CCCCC1 (stereo not given) | -3 | -1 | -4 | 4 | 1 | -1 | .
CCOc1ccc(CNC(=O)C2CCN(c3nnc(C)c4c(C)n(-c5ccc(C)cc5)nc34)CC2)cc1 | 24 | 0 | 5 | 5 | 87* | 1 | 40* | Full FLuc ctr=40*
Cc1ccc(C)c(NC(=S)NC(NC(=O)Cc2cccc3ccccc23)C(Cl)(Cl)Cl)c1 (stereo not given) | 76* | 20 | 28 | ? | 99* | -4 | 99* | Full FLuc ctr=2
Cc1c(OCC(=O)NCC2CCC(C(=O)O)CC2)ccc2c(-c3ccccc3)cc(=O)oc12 (stereo not given) | 3 | -2 | 24 | -10 | 2 | 0 | .
CCC1C(=O)N=C(SCC(=O)Nc2cccc3ccccc23)NC1=O (stereo not given) | . | -2 | 5 | -17 | -7 | 1 | .
CN1CCN(C(=O)c2ccc3c(c2)NC(=O)/C(=C/c2ccccc2)S3)CC1 | 3 | -1 | 0 | 23 | -5 | -3 | .
CCCC(=O)Nc1nnc(-c2ccc(Cl)s2)o1 | . | 0 | -5 | -1 | 26 | -1 | .
O=C(COC(=O)c1ccc(Cl)nc1)Nc1ccc2c(c1)OCO2 | -1 | 0 | 0 | -11 | 3 | 0 | .
Cc1ccc(/C=N/NC(=O)COc2ccc(Cl)c(C)c2)o1 | -3 | 1 | 1 | 6 | 11 | 1 | .
COc1cccc(CNC(=O)c2ccc(CS(=O)c3ccccc3)o2)c1 (stereo not given) | . | -1 | 2 | -9 | 20 | 0 | .
COc1ccccc1C(=O)NNC(=O)CCCN1C(=O)/C(=C/c2cccs2)SC1=S | -8 | 3 | 4 | 13 | 72* | -2 | 77* | Full FLuc ctr=63*
CC(Oc1cc2oc(=O)c3c(c2cc1Cl)CCCC3)C(=O)NCCN1CCOCC1 (stereo not given) | 5 | -1 | -8 | 6 | 18 | 0 | .
COc1ccc(CCNC(=O)c2[nH]c(C)c(C(C)=O)c2C)cc1 | 3 | -1 | -2 | -2 | 9 | 6 | .
O=C(Nc1ccccc1N1CCCC1)C1CCCO1 (stereo not given) | . | -2 | . | . | -6 | 0 | .
COc1cccc(NC(=O)C(C)N2C(=O)c3ccccc3C2=O)c1 (stereo not given) | -13 | 0 | 0 | -10 | 28 | 1 | .
Cc1ccc(C(=O)O/N=C(\N)c2ccccn2)c(Cl)c1 | . | 1 | 16 | 26 | 96* | -1 | 89* | Full FLuc ctr=20
CC(C)(C)c1cc(C(=O)N/N=C/c2ccccc2O)n(-c2ccccc2)n1 | 85* | 4 | 73* | 117* | 70* | 1 | 77* | Full FLuc ctr=29
SMILES | Beta cell apopt | MPTP inh | SKKanGAS inh | CSC inhib | Mdm2-MdmX inh | GRIN3A LBD mod | Mdm2 MdmX conf | others
CN1CCN(S(=O)(=O)c2cccc(C(=O)N3CCN(c4ccccc4F)CC3)c2)CC1 | -1 | -1 | . | . | 18 | -1 | .
COc1ccc(-c2cc(C(F)(F)F)nc(N3CCCCCC3)n2)cc1 | . | 3 | ? | 33 | -9 | -1 | .
COc1ccc(NC(=O)CSc2ccc3c4c(cccc24)C(=O)c2ccccc2-3)cc1 | -12 | 8 | 7 | -21 | 58* | 4 | 16
Cc1ccc(-n2c(SCC(=O)NCc3ccco3)nc3sc4c(c3c2=O)CC(C)(C)SC4)cc1 | 0 | 1 | 0 | -13 | 13 | 2 | .
COc1ccccc1C(=O)NNC(=O)c1ccccc1 | . | 0 | -3 | -5 | -55 | 2 | .
CC1=Nc2cc(C(=O)N3CCCC3)ccc2Sc2c(C)ccc(C)c21 | -1 | 0 | -4 | 33 | 90* | -1 | 67* | Full FLuc ctr=23
NC(=O)c1ccc(Cn2c(C(=O)c3ccc(Cl)cc3)c3ccccc3[n+]2[O-])cc1 | 0 | 1 | . | -3 | 12 | 1 | .
CCc1cccc(NC(=O)c2cc(S(=O)(=O)N(C)C)ccc2N2CCCC2)c1 | -7 | 2 | -9 | 3 | 52* | 1 | 50* | Full FLuc ctr=51*
Cn1c2ccccc2c(=O)c2cc(C#CC3=CCCCC3)ccc21 | 3 | 0 | . | 32 | -40 | -9 | .
C=CCn1c(SCc2nc3ccccc3c(=O)[nH]2)nc2sc3c(c2c1=O)CCCC3 | 0 | . | 0 | 18 | 85* | 0 | 20
C[C@]12CC[C@H](O)CC1=CCC1C2CC[C@@]2(C)C1CC[C@@H]2NC(=O)[C@@H](N)Cc1ccccc1 (stereo not given in full) | -1 | 0 | . | -6 | 68* | 1 | 23
Cc1coc(NC(=O)CSc2nc(-c3ccc(Cl)cc3)cc(C(F)(F)F)c2C#N)n1 | 2 | 7 | 9 | -17 | 44 | -5 | .
O=C(NC(=O)c1ccc(C(F)(F)F)cc1)Nc1ccc(-c2cnco2)cc1 | 8 | 0 | -4 | 2 | 56* | 0 | 8
COc1ccc(C(C[N+](=O)[O-])c2c(C)cc3ccccn23)cc1 (stereo not given) | 2 | -1 | -1 | -1 | 34 | 0 | .
Cc1ccccc1C(=O)N1CCN(c2ccc(NC(=O)c3cccc(OC(C)C)c3)cc2)CC1 | 11 | 1 | 11 | -6 | 53* | -1 | 45* | Full FLuc ctr=55*
O=S(=O)(CC(CN1CCCC1)N1CCCC1)c1ccc2ccccc2c1 (stereo not given) | -3 | -2 | 2 | 7 | 75* | 2 | 85* | Full FLuc ctr=56*
